From PubChem BioAssay AID778 (Sanford-Burnham Center for Chemical Genomics, 2007) come the findings set out here.

The structures appear in SMILES notation. Out of some 96,000 compounds screened, about 20,000 (21%) were called active.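 How the source made its calls: active means CYP2C19 inhibition above a set limit at 5 µM in the primary screen (cut at about 50% in these data); inactive means the rest.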 The list is a sample of the results.

Chain of Cytochrome P450 2C19 (Homo sapiens) (P33261 whole entry, looked up): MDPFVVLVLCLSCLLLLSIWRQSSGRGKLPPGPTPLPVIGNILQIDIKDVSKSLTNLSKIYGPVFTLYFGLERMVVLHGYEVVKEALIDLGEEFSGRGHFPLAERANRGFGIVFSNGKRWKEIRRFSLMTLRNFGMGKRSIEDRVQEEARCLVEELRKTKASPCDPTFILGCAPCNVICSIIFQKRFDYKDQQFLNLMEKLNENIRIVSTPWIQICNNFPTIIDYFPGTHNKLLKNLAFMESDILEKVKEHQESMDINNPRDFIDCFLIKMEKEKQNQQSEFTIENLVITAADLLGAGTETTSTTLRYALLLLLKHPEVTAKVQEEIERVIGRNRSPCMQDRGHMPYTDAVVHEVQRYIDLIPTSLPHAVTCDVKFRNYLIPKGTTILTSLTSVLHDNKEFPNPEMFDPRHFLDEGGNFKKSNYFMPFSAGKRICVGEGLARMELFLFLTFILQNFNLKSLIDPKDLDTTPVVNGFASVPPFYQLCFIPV

This experiment has as its target Cytochrome P450 2C19 (Homo sapiens) (UniProt P33261). The experiment can be described thus: blockers of cytochrome P450 2C19 activity – biochemical, luminescence, ADME assay, primary screen (AID 778).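 Further: plate controls were negative control wells for no effect and 2.5 mM tranylcypromine positive control for full effect.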 The conditions noted are these: CYP2C19 Supersomes, luciferin-H EGE luminescence, 30 min; at 5 µM; active compounds read high.
Consider `Cc1ccc2nc3n(c(=O)c2c1)CCC3`, for which the inhibition was -4.2% (inactive).

For `COc1ccc(Cn2c(=O)sc3ccccc32)cc1OC`, the inhibition is 99.8% (active).

Turning to `COc1cccc(N2CCN(C(=O)Nc3ccc4c(c3)NC(=O)CO4)CC2)c1`, the inhibition was -6.5% (inactive).

With `COc1ccc(Nc2cc(C)nc(-n3nc(C)cc3C)n2)cc1`, the inhibition is 46% (inactive).

Regarding `CSc1nc2nc3c(c(=O)n2[nH]1)CCC3`, the inhibition is 4.1% (inactive).

Regarding `O=C(O)CC(Cn1cnnn1)c1ccccc1` (stereo not given), the inhibition was -11.5% (inactive).

On to `COc1ccc(NCc2nnc(SCc3ccccc3)n2-c2ccc(OC)cc2)cc1`, for which the inhibition was 85.8% (active).

For the compound `Nc1c(-c2cccc(Cl)c2)cnn1-c1cccc([N+](=O)[O-])c1`, the inhibition was 24% (inactive).

Take `O=C1c2ccccc2C(=O)c2c1cccc2N1CCN(CCO)CC1`: the inhibition was 1.4% (inactive).

For the compound `COC(=O)Cc1cc(=O)n(-c2nc3ccccc3s2)[nH]1`, the inhibition is 13.8% (inactive).

As for `CNC(=O)c1nnc(Cc2ccc(Cl)cc2)o1`, the inhibition is 45.2% (inactive).

`FC(F)Oc1ccccc1C1CC(c2ccc(Br)s2)Nc2ncnn21` (stereo not given): the inhibition was 98.5% (active).

Regarding `Cc1cc(=O)n(C)c(=O)n1CCCNc1ccccc1`, the inhibition was 18.5% (inactive).

Regarding `O=P(O)(CN1CCCCC1)CN1CCCCC1`, the inhibition is -0.9% (inactive).

In the case of `CC1(C)CN=C(N2CCN(c3ncnc4sc5c(c34)CCCC5)CC2)S1`, the inhibition was 32% (inactive).

For `CC(C)(CSc1nncn1/N=C/c1ccco1)NS(=O)(=O)c1ccc(Cl)cc1`, the inhibition is 53.3% (active).

Turning to `Cc1nc2ccccc2c2oc(C(=O)NCC3CCCO3)cc12` (stereo not given), the inhibition is -8.4% (inactive).

Take `N#Cc1c(C(F)(F)F)cc(-c2ccccc2)nc1SCC(=O)N1CCOCC1`: the inhibition was 0% (inactive).

With `COc1ccc(CCN=C2SCC(=O)N2C)cc1OC`, the inhibition was 88.2% (active).

Regarding `NC(CSC12CC3CC(CC(C3)C1)C2)C(=O)O` (stereo not given), the inhibition is 12.9% (inactive).

On to `O=C(CCN1C(=O)c2ccncc2C1=O)Nc1ccc2c(c1)OCCO2`, for which the inhibition was 2.4% (inactive).

In the case of `Cc1ccccc1NC(=O)c1ccccc1`, the inhibition is -2% (inactive).

Regarding `C/C=C/C(=O)OCC(=O)Nc1ccc(F)cc1Cl`, the inhibition is 16.4% (inactive).

On to `Cn1c(C(=O)NCCN2CCc3ccccc3C2)cc2c(=O)[nH]c3ccccc3c21`, for which the inhibition was 14.8% (inactive).

Regarding `Cc1cc(NC(=O)COC(=O)c2ccc(F)c(S(=O)(=O)N3CCOCC3)c2)no1`, the inhibition is 8.2% (inactive).

Consider `CCCCCCSc1nsc(N)n1`, for which the inhibition was 45.3% (inactive).

Take `O=c1cc(N2CCN(Cc3ccccc3)CC2)c(-c2ccccc2)n[nH]1`: the inhibition is 19% (inactive).

Consider `CCCCN=C(N)/C(C(=O)OCC)=C(\O)c1ccc(OC)cc1`, for which the inhibition is 54.8% (active).

On to `Cc1cc(C)nc(SC(C)C(=O)N/N=C/c2cccs2)n1` (stereo not given), for which the inhibition was 20.8% (inactive).

For `NC(=O)C1(N2CCCCC2)CCN(C(=O)c2ccc(C#Cc3ccccc3)o2)CC1`, the inhibition was 71% (active).

Take `Cc1nnc(SCC(=O)NCc2ccccc2)s1`: the inhibition was -3.1% (inactive).

Regarding `O=C(Nc1cccc(NC(=O)N2CCN(c3ccccc3)CC2)c1)N1CCN(c2ccccc2)CC1`, the inhibition is 72% (active).

Turning to `O=C(O)CSC(NC(=O)c1cccnc1)(C(F)(F)F)C(F)(F)F`, the inhibition was -13.3% (inactive).

On to `CN1CCN(c2ccc([N+](=O)[O-])c(Sc3nc4ccccc4[nH]3)c2)CC1`, for which the inhibition is 33.8% (inactive).

`O=C(Nc1ccc(N2CCN(C(=O)c3ccccc3)CC2)c(Cl)c1)c1cccnc1`: the inhibition is 22.7% (inactive).

Consider `CCOC(=O)c1c(C(C#N)C#N)cc(C)nc1C`, for which the inhibition was -4.1% (inactive).

With `CCCc1cc(-c2n[nH]c(=S)n2Cc2ccccc2)cs1`, the inhibition was 5.4% (inactive).

Consider `CN1CCN(c2cc(=O)n(-c3ccc(Cl)cc3)c(=O)[nH]2)CC1`, for which the inhibition was -16.7% (inactive).

As to `N#CC1=C(N)Oc2c(sc3ccccc23)C1c1ccco1` (stereo not given), the inhibition is 22.6% (inactive).

As to `S=C1SCN(CCN2CCOCC2)CN1Cc1ccccc1`, the inhibition is 25.3% (inactive).

Regarding `O=S(=O)(NC1CCCCC1)c1ccc(F)c2ccccc12`, the inhibition was 26.5% (inactive).

As to `COc1ccccc1CNC(=O)C1CCN(c2nc3ccccc3o2)CC1`, the inhibition was 3.5% (inactive).

In the case of `COc1ccc(CN(C(=O)c2cccs2)c2nccs2)cc1OC`, the inhibition was 100% (active).

As for `CS(=O)(=O)N1CCCC(C(=O)N2CCOCC2)C1` (stereo not given), the inhibition was -12.2% (inactive).

In the case of `Fc1ccc(N2CCN(Cc3cnc(Oc4ccc(Br)cc4)s3)CC2)cc1`, the inhibition was 2.8% (inactive).

As to `Cc1ccccc1NC(=O)C(C)c1ccc(-c2ccccc2)c(F)c1` (stereo not given), the inhibition was 7.1% (inactive).

Take `Cn1cc(CCC(=O)NCc2ccc3c(c2)OCO3)c2ccccc21`: the inhibition was 93.8% (active).

As for `Cc1cc(C)c(NC(=O)CS(=O)CC(=O)Nc2cccnc2)c(C)c1` (stereo not given), the inhibition was 13.1% (inactive).

For `CC(C)NC(=O)c1ccc(Sc2ccccc2)c([N+](=O)[O-])c1`, the inhibition was 36.8% (inactive).

`CCc1nnc(NS(=O)(=O)c2ccc(NS(=O)(=O)c3ccccc3)cc2)s1`: the inhibition is -6.3% (inactive).

For the compound `Cc1onc(-c2ccccc2Cl)c1C(=O)OCC(=O)c1ccccc1`, the inhibition was 58.1% (active).

`O=C(c1ccco1)N1CCN(c2cccc(Cl)c2)CC1`: the inhibition was 19.9% (inactive).

Turning to `CNC(=O)CN1C(=O)c2ccccc2S1(=O)=O`, the inhibition is -9.3% (inactive).

As to `C=CCn1c(C(C)NC(=O)CC)nc2ccccc21` (stereo not given), the inhibition was -3.9% (inactive).

As for `CCc1ccc(C(=O)CSc2nnc(C)c(=O)[nH]2)cc1`, the inhibition was 19.3% (inactive).

Turning to `Cc1nn(-c2cc(Cl)ccc2N)c(=O)c2ccccc12`, the inhibition was 8.7% (inactive).

On to `CCCCn1c(CCCNC(=O)CC)nc2ccccc21`, for which the inhibition is -20% (inactive).

In the case of `COc1cccc(-c2nc(S(=O)(=O)c3ccccc3)c(N3CCOCC3)o2)c1`, the inhibition was 27.7% (inactive).

Take `CCC(C)n1c(-c2cc(OC)c(OC)c(OC)c2)nc2nc3ccccc3nc21` (stereo not given): the inhibition is 92.6% (active).

With `CC(=O)N1CCc2cc(S(=O)(=O)Nc3ccccc3N3CCN(C)CC3)ccc21`, the inhibition was -2.4% (inactive).
